The results in this text go back to PubChem BioAssay AID1671192 (National Center for Advancing Translational Sciences (NCATS), 2021).

Inconclusive results are not listed. Values without a mark were called inactive. Calls follow the shape of the dose curve; as a rule, active = well fitted curve in the direction sought with a large enough effect; inconclusive = small, poorly fitted or top-dose-only effect, or another doubt; inactive = no such curve, though single readings can be large or run the other way.

Chain of Polyunsaturated fatty acid lipoxygenase ALOX15 (Homo sapiens) (P16050 whole entry, looked up): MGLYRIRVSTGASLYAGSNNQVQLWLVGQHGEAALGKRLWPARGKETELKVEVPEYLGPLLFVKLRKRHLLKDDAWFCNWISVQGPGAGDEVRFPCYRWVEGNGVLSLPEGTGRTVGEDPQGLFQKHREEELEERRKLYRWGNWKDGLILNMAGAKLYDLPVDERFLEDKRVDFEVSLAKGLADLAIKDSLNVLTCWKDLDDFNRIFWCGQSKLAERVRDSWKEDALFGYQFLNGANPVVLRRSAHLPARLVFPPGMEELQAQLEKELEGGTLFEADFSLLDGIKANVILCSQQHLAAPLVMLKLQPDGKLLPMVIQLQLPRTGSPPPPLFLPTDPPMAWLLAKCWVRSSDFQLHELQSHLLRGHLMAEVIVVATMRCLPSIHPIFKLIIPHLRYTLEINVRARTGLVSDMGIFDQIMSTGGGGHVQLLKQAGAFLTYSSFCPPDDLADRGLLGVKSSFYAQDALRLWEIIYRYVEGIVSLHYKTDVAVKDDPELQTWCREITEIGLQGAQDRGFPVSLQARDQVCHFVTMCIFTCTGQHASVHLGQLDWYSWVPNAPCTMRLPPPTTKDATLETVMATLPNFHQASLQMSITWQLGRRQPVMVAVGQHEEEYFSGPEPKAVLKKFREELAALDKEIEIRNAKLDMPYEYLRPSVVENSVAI

This experiment deals with Polyunsaturated fatty acid lipoxygenase ALOX15 (Homo sapiens) (UniProt P16050). The experiment can be described thus: Counterscreen qHTS for inhibitors of human arachidonate 12S-lipoxygenase (ALOX12): ALOX15 Assay. Also: 0% is about no effect. Particulars: purified ALOX15 enzyme activity; series mostly up to 110 µM; activity change, negative = inhibition: at the top concentration. Put shortly:
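Purified human ALOX15 (15hLO-1) at 40 nM in 25 mM HEPES, 0.01% Triton X-100, pH 7.5, preincubated with compound 15 min at RT. Then 50 uM arachidonic acid for 30 min; hydroperoxide detected by Fe-xylenol orange as the 573/405 nm absorbance ratio.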
A general note: Counterscreens check selectivity or assay interference.
With `O=C1NCc2ccccc2CC12CCN(Cc1ccccc1Br)C2` (configuration not stated), the “activity change, negative = inhibition” value is -7.1%. As to `CCOc1cccc(CN2CCC3(Cc4ccccc4CNC3=O)C2)c1` (configuration not stated), the “activity change, negative = inhibition” value is -23.1%.

With `CN1CC(=O)N(C2CCNCC2)Cc2c(NCCOc3ccccc3)ncnc21`, the “activity change, negative = inhibition” value is -4.67%. For `O=C(NC1CCCCC1)N1CCC(c2nnc3n2CCNC3)CC1`, the “activity change, negative = inhibition” value was -21.9%. The same measure for `O=C(O)CCC(=O)N1Cc2ccccc2CC2(CCCN2CC2CCNC2)C1` (configuration not stated): -30.7%; for `N#Cc1cccnc1-c1ccc(C(=O)O)cc1`: -24.7% [at 146 µM]. In the case of `COc1cccc(-c2ccc(CN)cc2)c1` it was -1.18% [at 146 µM]; in that of `Cn1nc(C2CCCNC2)c2c(C(=O)NCC(F)(F)F)cc(C3CC3)nc21` (configuration not stated), -15.3%.

Regarding `O=C(C1CCCC1)N1Cc2ccccc2CC2(CCN(Cc3ccncc3)C2)C1` (configuration not stated), the “activity change, negative = inhibition” value was -18%. In the case of `COc1ccc(CNc2ncnc3c2CN(C2CCNC2)C(=O)CN3C)cc1OC` (configuration not stated) it was -20.1%. On to `O=c1n(-c2cccc(Cl)c2)nc2n1CCN([S+](=O)([O-])c1ccccc1)C2`, for which the “activity change, negative = inhibition” value is -1.83%. As for `CN1CC(=O)N(C2CCCNCC2)Cc2c1ncnc2N1CCC(N2CCCC2)CC1` (configuration not stated), the “activity change, negative = inhibition” value is 3.04%. In the case of `COc1ccc(N2CC3CCC(C2)N3CC(C)C)cc1` it was 3.97% [at 146 µM].

Regarding `O=C(C1CCCC1)N1CC2(CCN(Cc3ccc(Cl)cc3)C2)Cc2ccccc21` (configuration not stated), the “activity change, negative = inhibition” value was -17.1%.

Consider `O=C(NC1CC1)c1cc(C2CC2)nc2onc(C3CCNC3)c12` (configuration not stated), for which the “activity change, negative = inhibition” value was -20.2% [at 146 µM]. The same measure for `CN(C)C(=O)N1CCCC(c2nnc3n2CCNC3)C1` (configuration not stated): -25.6% [at 146 µM]; for `CCCCCNc1ncnc2c1CN(C1CCNCC1)C(=O)CN2C`: -5.83% [at 146 µM]; for `O=C1NCc2ccccc2CC12CCN(Cc1cccc3ccccc13)C2` (configuration not stated): -22.1%. As to `C[C@H](C(=O)N1Cc2ccccc2CC2(CCN(C)C2)C1)c1ccccc1` (some centres not stated), the “activity change, negative = inhibition” value is -1.29%. Regarding `c1ccc(CN2CC(Oc3ccc4c(c3)OCO4)C2)cc1`, the “activity change, negative = inhibition” value is 12.5% [at 146 µM]. In the case of `CN(C)CCC(=O)N1Cc2ccccc2CC2(CCCCN2CC2CCOCC2)C1` (configuration not stated) it was -26.4%; in that of `CCOC(=O)N1CCC(NC)CC1`, 3.49% [at 146 µM]; in that of `O=C1NC(=NC2CCCC2)C2(CCN(CC3CCCCC3)CC2)N1c1cc(F)cc(F)c1`, -26%.

On to `NCc1cccc(-c2cc(C(F)(F)F)ccc2Cl)c1`, for which the “activity change, negative = inhibition” value was -3.31% [at 146 µM]. As for `CCN1CCCCC12Cc1ccccc1CN(C(=O)C1CCN(C)CC1)C2` (configuration not stated), the “activity change, negative = inhibition” value was -5.74%.

`COc1ccccc1C(=O)N1CCn2c(nnc2C2CCNCC2)C1`: the “activity change, negative = inhibition” value was -4.23% [at 146 µM].

As for `CC(=O)NCCC(=O)N1Cc2ccccc2CC2(CCCN2CCc2ccc(C)cc2)C1` (configuration not stated), the “activity change, negative = inhibition” value is 12.2%. Regarding `O=c1[nH]c(C2CCCN(Cc3cccc(-c4cccs4)c3)C2)nc2ccc(F)cc12` (configuration not stated), the “activity change, negative = inhibition” value is -23%. The same measure for `CCN1CCCC12Cc1ccccc1CN([S+](C)(=O)[O-])C2` (configuration not stated): 17.5% [at 146 µM]; for `CN1CC(=O)N(C2CCCNCC2)Cc2c(NCc3cccc(Cl)c3)ncnc21` (configuration not stated): -12.3%. In the case of `CN1CC(=O)N(C2CCCNCC2)Cc2c(NCC3CC3)ncnc21` (configuration not stated) it was 2.11%.

Consider `FC(F)(F)c1ccc(CN2CCCC3(CC(c4cccc(C(F)(F)F)c4)=NO3)C2)cc1` (configuration not stated), for which the “activity change, negative = inhibition” value is -20.9%. `COc1ccc(-c2nc(C3CC3)nc3c2CN([S+](=O)([O-])c2ccccc2)CC3)cc1`: the “activity change, negative = inhibition” value is 0.186%. In the case of `NCc1ccc(-c2ccccn2)cc1` it was -4.33% [at 233 µM]. The same measure for `Cc1ccccc1N(C)C1CN(C(=O)OC(C)(C)C)C1`: -3.04% [at 146 µM]; for `CN1CC(=O)N(C2CCNCC2)Cc2c(NCCN3CCOCC3)ncnc21`: -2.01%; for `C[S+](=O)([O-])N1CC2(Cc3ccccc3NC2=O)C1`: 0.0174% [at 146 µM].
